{
  "source": "the supplement of paper PMC8728848",
  "experiment_in_all_cases": "glycan array binding signal (z-score within array); higher = stronger binding",
  "settings_in_all_cases": "glycan notation: IUPAC condensed, linker removed",
  "key": {"[1]": {"target": "Fuc(a1-2)Gal(b1-3)GlcNAc(b1-2)Man(a1-3)[Fuc(a1-2)Gal(b1-3)GlcNAc(b1-2)Man(a1-6)]Man(b1-4)GlcNAc(b1-4)GlcNAc", "outline": "(§1)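 Columns mapping to the same glycan were averaged after glycan names were converted to IUPAC-condensed notation. The data come from 3228 arrays in the Consortium for Functional Glycomics database, limited to those with an available protein sequence. Binding is reported as a within-array Z-score averaged across arrays of one protein sequence and across linkers.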"}, "[2]": {"target": "Fuc(a1-2)Gal(b1-3)[Fuc(a1-4)]GlcNAc(b1-2)Man(a1-3)[Fuc(a1-2)Gal(b1-3)[Fuc(a1-4)]GlcNAc(b1-2)Man(a1-3)]Man(b1-4)GlcNAc(b1-4)GlcNAc", "outline": "as §1"}, "[3]": {"target": "Fuc(a1-2)Gal(b1-4)GlcNAc(b1-3)Gal(b1-4)GlcNAc(b1-2)Man(a1-3)[Fuc(a1-2)Gal(b1-4)GlcNAc(b1-3)Gal(b1-4)GlcNAc(b1-2)Man(a1-6)]Man(b1-4)GlcNAc(b1-4)GlcNAc", "outline": "as §1"}, "[4]": {"target": "Fuc(a1-2)Gal(b1-4)GlcNAc(b1-3)GalNAc", "outline": "as §1"}, "[5]": {"target": "Fuc(a1-2)Gal6S(b1-3)GlcNAc6S", "outline": "as §1"}, "Fuc(a1-2)[Gal(a1-3)]Gal": {"target": "Fuc(a1-2)[Gal(a1-3)]Gal", "outline": "as §1"}, "[6]": {"target": "Fuc(a1-2)[Gal(a1-3)]Gal(b1-3)GlcNAc(b1-2)Man(a1-3)[Fuc(a1-2)[Gal(a1-3)]Gal(b1-3)GlcNAc(b1-2)Man(a1-6)]Man(b1-4)GlcNAc(b1-4)GlcNAc", "outline": "as §1"}, "[7]": {"target": "Fuc(a1-3)[Gal(b1-4)]GlcNAc(b1-3)Gal(b1-4)[Fuc(a1-3)]GlcNAc", "outline": "as §1"}, "[8]": {"target": "Fuc(a1-3)[GalNAc(b1-4)]GlcNAc6S", "outline": "as §1"}, "Gal(a1-4)Gal(b1-4)GlcNAc": {"target": "Gal(a1-4)Gal(b1-4)GlcNAc", "outline": "as §1"}, "[9]": {"target": "Gal(b1-3)GlcNAc(b1-2)[Gal(b1-3)GlcNAc(b1-6)]Man(a1-6)[Gal(b1-3)GlcNAc(b1-2)Man(a1-3)]Man(b1-4)GlcNAc(b1-4)GlcNAc", "outline": "as §1"}, "[10]": {"target": "Gal(b1-3)GlcNAc(b1-3)Gal(b1-3)GlcNAc", "outline": "as §1"}, "[11]": {"target": "Gal(b1-3)GlcNAc(b1-3)Gal(b1-4)Glc", "outline": "as §1"}, "[12]": {"target": "Gal(b1-3)[GlcNAc(b1-6)]GalNAc", "outline": "as §1"}, "[13]": {"target": "Gal(b1-4)GlcNAc(b1-2)Man(a1-3)[Gal(b1-4)GlcNAc(b1-2)Man(a1-6)]Man(b1-4)GlcNAc(b1-4)GlcNAc", "outline": "as §1"}, "[14]": {"target": "Gal(b1-4)GlcNAc(b1-2)Man(a1-3)[Gal(b1-4)GlcNAc(b1-2)Man(a1-6)][GlcNAc(b1-4)]Man(b1-4)GlcNAc(b1-4)[Fuc(a1-6)]GlcNAc", "outline": "as §1"}, "[15]": {"target": "Gal(b1-4)GlcNAc(b1-3)Gal(b1-3)GalNAc", "outline": "as §1"}, "[16]": {"target": "Gal(b1-4)GlcNAc(b1-3)Gal(b1-4)GlcNAc(b1-3)Gal(b1-4)GlcNAc(b1-3)Gal(b1-4)GlcNAc(b1-2)Man(a1-3)[Gal(b1-4)GlcNAc(b1-3)Gal(b1-4)GlcNAc(b1-3)Gal(b1-4)GlcNAc(b1-3)Gal(b1-4)GlcNAc(b1-2)Man(a1-6)]Man(b1-4)GlcNAc(b1-4)GlcNAc", "outline": "as §1"}, "[17]": {"target": "Gal(b1-4)GlcNAc(b1-3)Gal(b1-4)GlcNAc(b1-3)Gal(b1-4)GlcNAc(b1-3)Gal(b1-4)GlcNAc(b1-2)Man(a1-3)[Gal(b1-4)GlcNAc(b1-3)Gal(b1-4)GlcNAc(b1-3)Gal(b1-4)GlcNAc(b1-3)Gal(b1-4)GlcNAc(b1-2)Man(a1-6)]Man(b1-4)GlcNAc(b1-4)[Fuc(a1-6)]GlcNAc", "outline": "as §1"}, "[18]": {"target": "Gal(b1-4)GlcNAc(b1-3)Gal(b1-4)GlcNAc(b1-3)Gal(b1-4)GlcNAc(b1-3)Gal(b1-4)GlcNAc(b1-3)Gal(b1-4)GlcNAc(b1-2)Man(a1-3)[Gal(b1-4)GlcNAc(b1-3)Gal(b1-4)GlcNAc(b1-3)Gal(b1-4)GlcNAc(b1-3)Gal(b1-4)GlcNAc(b1-3)Gal(b1-4)GlcNAc(b1-2)Man(a1-6)]Man(b1-4)GlcNAc(b1-4)[Fuc(a1-6)]GlcNAc", "outline": "as §1"}, "[19]": {"target": "Gal(b1-4)GlcNAc(b1-3)[Fuc(a1-3)GlcNAc(b1-6)]Gal(b1-4)Glc", "outline": "as §1"}, "[20]": {"target": "Gal(b1-4)GlcNAc(b1-3)[Gal(b1-4)GlcNAc(b1-6)]Gal(b1-4)GlcNAc", "outline": "as §1"}, "Gal(b1-4)GlcNAc6P": {"target": "Gal(b1-4)GlcNAc6P", "outline": "as §1"}, "Gal3S(b1-4)Glc6S": {"target": "Gal3S(b1-4)Glc6S", "outline": "as §1"}, "[21]": {"target": "Gal3S(b1-4)[Fuc(a1-3)]GlcNAc6S", "outline": "as §1"}, "GalNAc(b1-3)GlcNAc": {"target": "GalNAc(b1-3)GlcNAc", "outline": "as §1"}, "[22]": {"target": "GalNAc3S(b1-4)[Fuc(a1-3)]GlcNAc", "outline": "as §1"}, "[23]": {"target": "GlcA3S(b1-3)Gal(b1-4)GlcNAc(b1-3)Gal(b1-4)Glc", "outline": "as §1"}, "[24]": {"target": "GlcNAc(b1-3)Gal(b1-4)GlcNAc(b1-2)[GlcNAc(b1-3)Gal(b1-4)GlcNAc(b1-6)]Man(a1-6)[GlcNAc(b1-3)Gal(b1-4)GlcNAc(b1-2)Man(a1-3)]Man(b1-4)GlcNAc(b1-4)GlcNAc", "outline": "as §1"}, "[25]": {"target": "GlcNAc(b1-3)Gal(b1-4)GlcNAc(b1-6)[Gal(b1-3)]GalNAc", "outline": "as §1"}, "Man(a1-3)[Man(a1-6)]Man": {"target": "Man(a1-3)[Man(a1-6)]Man", "outline": "as §1"}, "[26]": {"target": "Neu5Ac(a2-3)Gal(b1-3)GlcNAc(b1-6)GalNAc", "outline": "as §1"}, "[27]": {"target": "Neu5Ac(a2-3)Gal(b1-4)GlcNAc(b1-6)GalNAc", "outline": "as §1"}, "[28]": {"target": "Neu5Ac(a2-6)Gal(b1-4)GlcNAc(b1-2)Man(a1-3)[Man(a1-6)]Man(b1-4)GlcNAc(b1-4)GlcNAc", "outline": "as §1"}, "[29]": {"target": "Neu5Ac(a2-6)Gal(b1-4)GlcNAc(b1-2)Man(a1-3)[Neu5Ac(a2-6)Gal(b1-4)GlcNAc(b1-2)Man(a1-6)]Man(b1-4)GlcNAc(b1-4)GlcNAc", "outline": "as §1"}, "[30]": {"target": "Neu5Ac(a2-6)Gal(b1-4)GlcNAc(b1-3)Gal(b1-3)GlcNAc", "outline": "as §1"}, "[31]": {"target": "Neu5Ac(a2-6)Gal(b1-4)GlcNAc(b1-3)Gal(b1-4)GlcNAc", "outline": "as §1"}, "Neu5Ac(a2-6)GalNAc": {"target": "Neu5Ac(a2-6)GalNAc", "outline": "as §1"}, "Neu5Gc(a2-6)GalNAc": {"target": "Neu5Gc(a2-6)GalNAc", "outline": "as §1"}},
  "note": "The sample as a whole holds a higher share of the strongest signals than the screen did.",
  "data": [
    {"binder": "Clec18C (Homo sapiens) (protein) MLHPETSPGRGHLLAVLLALLGTAWAEVWPPQLQEQAPMAGALNRKESFLLLSLHNRLRSWVQPPAADMRRLDWSDSLAQLAQARAALCGTPTPSLASGLWRTLQVGWNMQLLPAGLVSFVEVVSLWFAEGQRYSHAAGECARNATCTHYTQLVWATSSQLGCGRHLCSAGQAAIEAFVCAYSPRGNWEVNGKTIVPYKKGAWCSLCTASVSGCFKAWDHAGGLCEVPRNPCRMSCQNHGRLNISTCHCHCPPGYTGRYCQVRCSLQCVHGRLREEECSCVCDIGYGGAQCATKVHFPFHTCDLRIDGDCFMVSSEADTYYRARMKCQRKGGVLAQIKSQKVQDILAFYLGRLETTNEVIDSDFETRNFWIGLTYKTAKDSFRWATGEHQAFTSFAFGQPDNHGFGNCVELQASAAFNWNNQRCKTRNRYICQFAQEHISRWGPGS", "values": [
      {"measurement": "glycan array binding signal (z-score)", "setting": "[1]", "value": 3.46},
      {"measurement": "glycan array binding signal (z-score)", "setting": "[2]", "value": 0.055},
      {"measurement": "glycan array binding signal (z-score)", "setting": "[3]", "value": 0.124},
      {"measurement": "glycan array binding signal (z-score)", "setting": "[4]", "value": 3.79},
      {"measurement": "glycan array binding signal (z-score)", "setting": "[5]", "value": -0.032},
      {"measurement": "glycan array binding signal (z-score)", "setting": "Fuc(a1-2)[Gal(a1-3)]Gal", "value": -0.382},
      {"measurement": "glycan array binding signal (z-score)", "setting": "[6]", "value": -0.479},
      {"measurement": "glycan array binding signal (z-score)", "setting": "[7]", "value": -0.261},
      {"measurement": "glycan array binding signal (z-score)", "setting": "[8]", "value": 0.313},
      {"measurement": "glycan array binding signal (z-score)", "setting": "Gal(a1-4)Gal(b1-4)GlcNAc", "value": 1.24},
      {"measurement": "glycan array binding signal (z-score)", "setting": "[9]", "value": -0.547},
      {"measurement": "glycan array binding signal (z-score)", "setting": "[10]", "value": -0.443},
      {"measurement": "glycan array binding signal (z-score)", "setting": "[11]", "value": -0.457},
      {"measurement": "glycan array binding signal (z-score)", "setting": "[12]", "value": 4.42},
      {"measurement": "glycan array binding signal (z-score)", "setting": "[13]", "value": 5.03},
      {"measurement": "glycan array binding signal (z-score)", "setting": "[14]", "value": 1.07},
      {"measurement": "glycan array binding signal (z-score)", "setting": "[15]", "value": 5.75},
      {"measurement": "glycan array binding signal (z-score)", "setting": "[16]", "value": 1.91},
      {"measurement": "glycan array binding signal (z-score)", "setting": "[17]", "value": -0.276},
      {"measurement": "glycan array binding signal (z-score)", "setting": "[18]", "value": 3.34},
      {"measurement": "glycan array binding signal (z-score)", "setting": "[19]", "value": -0.356},
      {"measurement": "glycan array binding signal (z-score)", "setting": "[20]", "value": 7.63},
      {"measurement": "glycan array binding signal (z-score)", "setting": "Gal(b1-4)GlcNAc6P", "value": 5.02},
      {"measurement": "glycan array binding signal (z-score)", "setting": "Gal3S(b1-4)Glc6S", "value": -0.387},
      {"measurement": "glycan array binding signal (z-score)", "setting": "[21]", "value": -0.116},
      {"measurement": "glycan array binding signal (z-score)", "setting": "GalNAc(b1-3)GlcNAc", "value": 3.98},
      {"measurement": "glycan array binding signal (z-score)", "setting": "[22]", "value": -0.342},
      {"measurement": "glycan array binding signal (z-score)", "setting": "[23]", "value": -0.395},
      {"measurement": "glycan array binding signal (z-score)", "setting": "[24]", "value": -0.368},
      {"measurement": "glycan array binding signal (z-score)", "setting": "[25]", "value": -0.398},
      {"measurement": "glycan array binding signal (z-score)", "setting": "Man(a1-3)[Man(a1-6)]Man", "value": -0.507},
      {"measurement": "glycan array binding signal (z-score)", "setting": "[26]", "value": -0.247},
      {"measurement": "glycan array binding signal (z-score)", "setting": "[27]", "value": 3.92},
      {"measurement": "glycan array binding signal (z-score)", "setting": "[28]", "value": -0.24},
      {"measurement": "glycan array binding signal (z-score)", "setting": "[29]", "value": 0.183},
      {"measurement": "glycan array binding signal (z-score)", "setting": "[30]", "value": 0.131},
      {"measurement": "glycan array binding signal (z-score)", "setting": "[31]", "value": 3.16},
      {"measurement": "glycan array binding signal (z-score)", "setting": "Neu5Ac(a2-6)GalNAc", "value": 5.42},
      {"measurement": "glycan array binding signal (z-score)", "setting": "Neu5Gc(a2-6)GalNAc", "value": -0.265}
    ]}
  ]
}
